# Data taken from PubChem BioAssay (NCI).
# The panel holds about 83,000 compounds, 20% with a hit somewhere; the sample as a whole holds those more often.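 For each line, cells grew in 96-well plates with the test compound present at a single concentration for 48 hours.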 A number with no mark means an inactive call. Active and inactive are the calls of the source. The calls were made as follows: active = growth percent below 10; inactive = the rest.
# How the values were obtained:
# Assay in all cases: NCI-60 one-dose screen, 48 h (100 = growth as untreated, 0 = no growth, -100 = all killed)
# Conditions in all cases: 10 µM unless noted
# [1] = test system: SK-MEL-2 melanoma
# [2] = test system: SN12C renal
# [3] = test system: UO-31 renal
# [4] = test system: TK-10 renal
# [5] = test system: ACHN renal
# [6] = test system: CAKI-1 renal
# [7] = test system: A498 renal
# [8] = test system: CCRF-CEM leukemia
# [9] = test system: MOLT-4 leukemia
# [10] = test system: RPMI-8226 leukemia
# [11] = test system: OVCAR-8 ovarian
# [12] = test system: OVCAR-5 ovarian
# [13] = test system: OVCAR-4 ovarian
# [14] = test system: SK-OV-3 ovarian
# [15] = test system: IGROV1 ovarian
# [16] = test system: OVCAR-3 ovarian
# [17] = test system: HS 578T breast
# [18] = test system: NCI/ADR-RES ovarian
# [19] = test system: SR leukemia
SMILES,growth [1],growth [2],growth [3],growth [4],growth [5],growth [6],growth [7],growth [8],growth [9],growth [10],growth [11],growth [12],growth [13],growth [14],growth [15],growth [16],growth [17],growth [18],growth [19]
O=C1/C(=C/c2ccc(Cl)cc2)CN(Cc2cn(CCNc3ccnc4cc(Cl)ccc34)nn2)C/C1=C\c1ccc(Cl)cc1,-89% (active),-76.1% (active),-97.1% (active),-89% (active),-100% (active),6.59% (active),-100% (active),-7.97% (active),-20.7% (active),-22% (active),-59.5% (active),-94.9% (active),-4.44% (active),-95.5% (active),-75.7% (active),-100% (active),-19.8% (active),-26.6% (active),–
COc1ccc(C2C=C(c3ccc(Cl)cc3)N=C3SC=C(C)N32)c(Br)c1 (centres undefined),68.3%,46.4%,40.7%,65.2%,53%,49.9%,90.2%,7.84% (active),29.5%,14.9%,18.6%,67%,48.1%,35.3%,46.1%,10.8%,56.3%,33.2%,–
COc1cc(-c2nn(-c3cccc(NC(=O)Nc4ccc(Cl)c(C(F)(F)F)c4)c3)cc2-c2ccncc2)ccc1Cl,-57.8% (active),12.6%,11%,12.6%,9.33% (active),14.7%,-6.71% (active),-8.04% (active),-2.38% (active),-8.66% (active),-19.9% (active),35.8%,20.8%,0.426% (active),25.6%,-12.4% (active),2.21% (active),–,–
Cc1ccc(Nc2nnc(-c3ccc(Cl)cc3)o2)c(C)c1,67.9%,97.7%,82.6%,102%,95.7%,89.6%,81.6%,83.3%,61.7%,89.6%,95%,99%,–,–,87.2%,82.4%,87.9%,45.6%,53%
O=C(/C=C/c1c[nH]c2ccccc12)c1ccc(O)c(CN2CCN(c3ccc(F)cc3)CC2)c1,105%,93.4%,59.4%,116%,92.1%,95.4%,98.5%,93.2%,99.4%,91%,95.1%,90.8%,93.9%,101%,106%,103%,–,103%,–
O=S(=O)(NCCNc1nccc(-c2c(-c3ccc(F)cc3)nc3sccn23)n1)c1ccc(F)cc1,76.3%,73%,42.7%,114%,52.5%,62.7%,96.8%,64.3%,73.9%,74.7%,68.2%,102%,81.4%,92.7%,61.8%,90.1%,93.8%,–,–
Cc1ccc(/C=C2\CN(C(=O)CCN3CCC(=NO)CC3)C/C(=C\c3ccc(C)cc3)C2=O)cc1,91.5%,-34.4% (active),-86% (active),20.2%,-38.8% (active),5.48% (active),46.6%,1.97% (active),3.31% (active),-9.83% (active),20.4%,-8.32% (active),–,87.8%,-14% (active),8.71% (active),6.55% (active),14.6%,-0.19% (active)
Cc1ccc(C(=O)C2=Cc3cc4ccccc4n3Cc3cnnn32)cc1,94.4%,94.5%,95.8%,94.9%,109%,101%,107%,103%,101%,99.9%,106%,96.2%,104%,99.6%,104%,109%,94%,108%,–
O=c1c2sc3ncccc3c2nnn1-c1ccccc1,101%,98.7%,90.6%,126%,106%,93.5%,102%,90.7%,97.7%,99%,104%,101%,103%,105%,106%,112%,108%,107%,–
O=C(Nc1cccc(-n2cc(-c3ccncc3)c(-c3ccc(Cl)c(O)c3)n2)c1)Nc1cc(C(F)(F)F)cc(C(F)(F)F)c1,-73.7% (active),-36.1% (active),-34.4% (active),-24.6% (active),8.48% (active),8.94% (active),-18.6% (active),-16% (active),-18.5% (active),-10.9% (active),-12.2% (active),-32.9% (active),0.865% (active),-24.3% (active),4.8% (active),-67.5% (active),-26% (active),4.72% (active),–
COc1ccc2[nH]c(C(=O)OCc3ccc4c(Cl)cc(Cl)c(O)c4n3)cc2c1,-11.4% (active),-75.6% (active),-100% (active),-98.1% (active),-99.8% (active),-99.5% (active),10.5%,-9.99% (active),-18.5% (active),-34.6% (active),-31.2% (active),-71.8% (active),-57.5% (active),–,-92.4% (active),-90% (active),-16.1% (active),-58.9% (active),-12.5% (active)
c1cc2[nH]ncc2cc1-c1nc2ccc3[nH]ncc3c2c2c1CCC2,19%,63.9%,38%,30.8%,23.8%,23.3%,-3.31% (active),30.2%,20.9%,42.5%,53.9%,91.7%,–,5.23% (active),22.6%,56.4%,14.9%,–,10.9%
O=C1/C(=C/c2ccc([N+](=O)[O-])cc2)CN(C(=O)CCN2CCC(=NO)CC2)C/C1=C\c1ccc([N+](=O)[O-])cc1,2.76% (active),-17.6% (active),-94.9% (active),8.77% (active),-59.2% (active),-46.3% (active),-3.11% (active),-13.3% (active),-7.02% (active),-34.8% (active),6.6% (active),-41.3% (active),–,17.3%,-21.2% (active),-59% (active),22.8%,–,8.69% (active)
CCOC(=O)c1cn2c3c(cccc3c1=O)C(=O)/C(=C/c1cccc(Cl)c1Cl)C2,87.7%,94.2%,61.7%,100%,106%,91.6%,99.1%,99.2%,102%,92.4%,95.7%,102%,100%,86.1%,99.7%,113%,100%,101%,–
CCC(=O)OC1=CN2C(=NC(c3ccc(N)cc3)=CC2c2cc(OC)c(OC)c(OC)c2)S1 (centres undefined),64%,53.5%,58.7%,79.2%,60.5%,75.1%,81.9%,8.95% (active),39.8%,17.9%,36.6%,77.7%,57.3%,68.1%,65.4%,24.1%,49%,66.9%,–
COc1ccc(N2CCN(Cc3cc(C(=O)/C=C/c4c[nH]c5ccccc45)ccc3O)CC2)cc1,107%,97.1%,55.9%,117%,97.4%,90.2%,106%,95.8%,95%,94.8%,95.5%,106%,93%,–,109%,114%,105%,106%,–
COc1cc(-c2nn(-c3cccc(NC(=O)c4cccc(C(F)(F)F)c4)c3)cc2-c2ccncc2)ccc1Cl,-38.6% (active),34.4%,25.1%,8.08% (active),31.6%,44.7%,-19% (active),3.1% (active),8.63% (active),-1.13% (active),11.8%,49.3%,46.5%,7.18% (active),34%,-25.6% (active),-5.69% (active),2.75% (active),–
